Targets with a hit are over-represented here; the source holds about 8,800 in all. About 0.5% of all pairs of compound and target were hits.
Columns and labels:
Test in all cases: log2 fold change, soluble protein after heating vs DMSO (PISA); higher = thermal stabilisation; K562 lysate, 10 uM; active = over 0.2 and 3.5 SD of the protein, either way, in both replicates (recomputed)
erlotinib = compound: C#Cc1cccc(Nc2ncnc3cc(OCCOC)c(OCCOC)cc23)c1 [erlotinib]
Outline: (§1)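 Pellets of K562 cells were dounce-homogenised in PBS pH 7.4 with 1 mM MgCl2, and the crude extract was held at 1 mg/mL protein for a 30 min treatment with 10 μM compound. Aliquots were heated for 3 min over 48°C-58°C and pooled before NP-40 was added to 0.5% at 4°C. The supernatant from 21,000xg for 90 min was quantified by TMTpro 16plex LC-MS/MS with channel sums equalised. Values are reported from duplicates as log-two fold change in thermal stability relative to solvent controls.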

[1] = compound: C/C(=N\NC(=O)C1=CC(=CC=C1)S(=O)(=O)N2CCOCC2)/C3=C(C=CC(=C3)Cl)O
Outline: as §1

[2] = compound: C1=CC(=CC=C1C2=NC3=C(N2)C=C(C=C3)C(=O)N)OC4=CC=C(C=C4)Cl
Outline: as §1

[3] = compound: C1=CC2=C(C=CC(=C2)/C=C\3/C(=O)NC(=NCC4=CC=CS4)S3)N=C1
Outline: as §1

[4] = compound: C1=CC2=NC=CN=C2C=C1/C=C/3\C(=O)NC(=O)S3
Outline: as §1

[5] = compound: C1=CC=C(C=C1)C2=NC(=C(N2)C3=CC=NC=C3)C4=CC(=C(C=C4)Cl)O
Outline: as §1

[6] = compound: C1=CC=C2C(=C1)C3=NNC4=CC=CC(=C43)C2=O
Outline: as §1

[7] = compound: C1CCN(C1)C(=O)NC2=CC=CC(=C2)NC3=NC=C(C(=N3)NCCC4=CN=CN4)Br
Outline: as §1

[8] = compound: C1CN(CCC1(CC2=CC=C(C=C2)Cl)N)C3=NC=NC4=C3C=CN4
Outline: as §1

IRAK-1-4 Inhibitor I = compound: C1COCCN1CCN2C3=CC=CC=C3N=C2NC(=O)C4=CC(=CC=C4)[N+](=O)[O-] [IRAK-1-4 Inhibitor I]
Outline: as §1

Measured: log2 fold change

MTFP1 (UniProt Q9UDX5)
Sequence of UniProt Q9UDX5 (Q9UDX5 whole entry, looked up): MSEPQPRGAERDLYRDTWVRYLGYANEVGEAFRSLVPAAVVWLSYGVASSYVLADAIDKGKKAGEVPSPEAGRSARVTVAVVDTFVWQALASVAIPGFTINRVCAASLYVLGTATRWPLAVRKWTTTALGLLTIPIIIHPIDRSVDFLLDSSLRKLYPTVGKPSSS
inactive: erlotinib -0.006 | [1] 0.092 | [2] 0.035 | [3] 0.041 | [4] -0.043 | [5] -0.003 | [6] 0.081 | [7] -0.044 | [8] 0.044 | IRAK-1-4 Inhibitor I -0.058

NUP205 (UniProt Q92621)
Sequence of UniProt Q92621 (Q92621 whole entry, looked up): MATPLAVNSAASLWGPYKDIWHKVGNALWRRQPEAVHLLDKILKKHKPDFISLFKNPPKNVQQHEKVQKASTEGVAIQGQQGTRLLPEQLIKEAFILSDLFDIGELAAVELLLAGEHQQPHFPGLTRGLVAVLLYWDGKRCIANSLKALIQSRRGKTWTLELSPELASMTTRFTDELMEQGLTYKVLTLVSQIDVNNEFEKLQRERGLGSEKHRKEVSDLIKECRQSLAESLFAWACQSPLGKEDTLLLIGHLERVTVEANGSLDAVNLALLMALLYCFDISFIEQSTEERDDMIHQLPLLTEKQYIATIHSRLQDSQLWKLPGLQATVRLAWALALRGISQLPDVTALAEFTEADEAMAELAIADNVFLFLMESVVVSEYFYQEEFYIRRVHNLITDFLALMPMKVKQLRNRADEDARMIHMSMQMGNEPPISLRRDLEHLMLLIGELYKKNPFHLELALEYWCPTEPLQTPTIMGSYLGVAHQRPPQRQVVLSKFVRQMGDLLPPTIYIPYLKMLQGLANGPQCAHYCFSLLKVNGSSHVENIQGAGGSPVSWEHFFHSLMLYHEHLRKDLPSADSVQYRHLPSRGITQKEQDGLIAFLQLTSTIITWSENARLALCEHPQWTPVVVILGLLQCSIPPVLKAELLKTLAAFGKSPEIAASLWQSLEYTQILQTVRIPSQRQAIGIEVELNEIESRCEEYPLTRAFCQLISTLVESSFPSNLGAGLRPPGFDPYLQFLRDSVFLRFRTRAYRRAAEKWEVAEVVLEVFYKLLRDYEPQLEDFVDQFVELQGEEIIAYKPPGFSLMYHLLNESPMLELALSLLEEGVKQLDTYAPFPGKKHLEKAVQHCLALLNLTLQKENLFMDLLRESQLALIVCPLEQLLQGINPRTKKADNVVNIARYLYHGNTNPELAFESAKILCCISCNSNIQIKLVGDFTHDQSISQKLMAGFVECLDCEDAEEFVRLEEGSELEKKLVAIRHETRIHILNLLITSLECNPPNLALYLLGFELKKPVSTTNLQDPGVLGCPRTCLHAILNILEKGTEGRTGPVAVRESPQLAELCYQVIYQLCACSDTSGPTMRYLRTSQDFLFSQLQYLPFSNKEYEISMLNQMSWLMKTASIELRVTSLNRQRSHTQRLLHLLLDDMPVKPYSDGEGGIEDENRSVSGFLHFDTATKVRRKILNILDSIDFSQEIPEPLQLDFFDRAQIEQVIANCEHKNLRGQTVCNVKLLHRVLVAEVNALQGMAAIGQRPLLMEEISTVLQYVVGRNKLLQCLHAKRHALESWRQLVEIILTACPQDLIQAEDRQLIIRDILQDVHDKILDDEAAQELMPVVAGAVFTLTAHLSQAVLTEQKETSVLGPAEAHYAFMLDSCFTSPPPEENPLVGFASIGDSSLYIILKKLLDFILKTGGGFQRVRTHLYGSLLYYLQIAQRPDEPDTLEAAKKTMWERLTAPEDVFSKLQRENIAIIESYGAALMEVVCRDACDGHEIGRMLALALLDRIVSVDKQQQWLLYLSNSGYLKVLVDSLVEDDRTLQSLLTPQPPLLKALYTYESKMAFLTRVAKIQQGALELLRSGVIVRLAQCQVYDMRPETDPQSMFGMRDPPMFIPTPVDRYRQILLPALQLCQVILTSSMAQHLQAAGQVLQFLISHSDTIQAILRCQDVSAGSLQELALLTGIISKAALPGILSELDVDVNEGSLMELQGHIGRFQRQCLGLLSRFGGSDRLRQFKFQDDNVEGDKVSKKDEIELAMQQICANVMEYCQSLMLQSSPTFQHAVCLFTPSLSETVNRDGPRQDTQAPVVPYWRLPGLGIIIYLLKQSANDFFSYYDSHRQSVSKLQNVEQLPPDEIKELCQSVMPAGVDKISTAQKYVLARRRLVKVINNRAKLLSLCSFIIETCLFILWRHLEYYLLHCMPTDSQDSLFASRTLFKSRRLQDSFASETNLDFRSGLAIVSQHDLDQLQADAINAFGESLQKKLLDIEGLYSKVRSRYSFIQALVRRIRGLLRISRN
inactive: erlotinib 0.03 | [1] -0.022 | [2] -0.018 | [3] 0.049 | [4] -0.008 | [5] -0.013 | [6] -0.06 | [7] -0.009 | [8] 0.035 | IRAK-1-4 Inhibitor I 0.005

N6AMT1 (UniProt Q9Y5N5)
Sequence of UniProt Q9Y5N5 (Q9Y5N5 whole entry, looked up, one chain of several): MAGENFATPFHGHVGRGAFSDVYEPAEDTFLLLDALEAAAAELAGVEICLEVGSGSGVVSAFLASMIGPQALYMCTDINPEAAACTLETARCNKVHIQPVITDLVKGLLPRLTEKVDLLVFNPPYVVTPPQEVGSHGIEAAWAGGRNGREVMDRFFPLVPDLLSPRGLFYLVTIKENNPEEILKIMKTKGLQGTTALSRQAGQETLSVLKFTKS
inactive: erlotinib 0.022 | [1] -0.053 | [2] -0.082 | [3] 0.02 | [4] -0.097 | [5] 0.013 | [6] -0.272 | [7] 0.005 | [8] -0.013 | IRAK-1-4 Inhibitor I -0.022

NEDD8 (UniProt Q15843)
Sequence of UniProt Q15843 (Q15843 whole entry, looked up): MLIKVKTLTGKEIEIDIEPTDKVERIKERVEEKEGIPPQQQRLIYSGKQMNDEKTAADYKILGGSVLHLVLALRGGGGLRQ
inactive: erlotinib 0.018 | [1] -0.019 | [2] 0 | [3] 0.031 | [4] -0.047 | [5] 0.011 | [6] -0.053 | [7] 0.026 | [8] 0.07 | IRAK-1-4 Inhibitor I 0

NCAPG2 (UniProt Q86XI2)
Sequence of UniProt Q86XI2 (Q86XI2 whole entry, looked up): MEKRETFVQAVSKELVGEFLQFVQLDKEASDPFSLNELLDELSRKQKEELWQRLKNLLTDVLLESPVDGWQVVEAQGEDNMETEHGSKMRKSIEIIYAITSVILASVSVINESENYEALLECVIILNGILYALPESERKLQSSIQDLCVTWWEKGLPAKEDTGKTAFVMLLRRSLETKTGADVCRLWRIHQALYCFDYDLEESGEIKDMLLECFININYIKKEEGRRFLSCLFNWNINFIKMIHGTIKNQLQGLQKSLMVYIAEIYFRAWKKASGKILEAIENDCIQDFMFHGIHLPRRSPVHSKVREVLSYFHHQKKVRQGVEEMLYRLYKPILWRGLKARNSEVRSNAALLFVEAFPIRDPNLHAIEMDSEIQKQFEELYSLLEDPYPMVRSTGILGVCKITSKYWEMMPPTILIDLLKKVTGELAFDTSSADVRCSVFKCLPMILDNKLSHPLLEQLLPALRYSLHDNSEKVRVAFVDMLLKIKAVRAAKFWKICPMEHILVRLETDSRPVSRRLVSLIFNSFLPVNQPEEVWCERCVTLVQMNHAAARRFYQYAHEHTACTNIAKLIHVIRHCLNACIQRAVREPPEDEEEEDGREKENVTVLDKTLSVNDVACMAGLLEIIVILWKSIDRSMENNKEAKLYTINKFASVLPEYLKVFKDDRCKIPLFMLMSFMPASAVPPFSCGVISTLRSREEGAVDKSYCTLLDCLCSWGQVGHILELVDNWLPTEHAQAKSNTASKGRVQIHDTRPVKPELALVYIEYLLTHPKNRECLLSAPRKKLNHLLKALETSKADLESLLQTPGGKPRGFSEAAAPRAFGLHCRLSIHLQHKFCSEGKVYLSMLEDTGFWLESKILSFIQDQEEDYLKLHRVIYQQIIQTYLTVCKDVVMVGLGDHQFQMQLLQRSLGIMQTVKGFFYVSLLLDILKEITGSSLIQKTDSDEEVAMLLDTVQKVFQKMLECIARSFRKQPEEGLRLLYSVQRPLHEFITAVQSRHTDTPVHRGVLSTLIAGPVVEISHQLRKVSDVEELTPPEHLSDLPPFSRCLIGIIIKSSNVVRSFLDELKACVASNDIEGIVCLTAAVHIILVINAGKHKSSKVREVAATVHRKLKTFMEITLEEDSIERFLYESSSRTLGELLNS
inactive: erlotinib 0.023 | [1] -0.026 | [2] -0.019 | [3] 0.001 | [4] 0.006 | [5] -0.004 | [6] -0.026 | [7] 0.023 | [8] -0.016 | IRAK-1-4 Inhibitor I 0.004

ORC5 (UniProt O43913)
Sequence of UniProt O43913 (O43913 whole entry, looked up): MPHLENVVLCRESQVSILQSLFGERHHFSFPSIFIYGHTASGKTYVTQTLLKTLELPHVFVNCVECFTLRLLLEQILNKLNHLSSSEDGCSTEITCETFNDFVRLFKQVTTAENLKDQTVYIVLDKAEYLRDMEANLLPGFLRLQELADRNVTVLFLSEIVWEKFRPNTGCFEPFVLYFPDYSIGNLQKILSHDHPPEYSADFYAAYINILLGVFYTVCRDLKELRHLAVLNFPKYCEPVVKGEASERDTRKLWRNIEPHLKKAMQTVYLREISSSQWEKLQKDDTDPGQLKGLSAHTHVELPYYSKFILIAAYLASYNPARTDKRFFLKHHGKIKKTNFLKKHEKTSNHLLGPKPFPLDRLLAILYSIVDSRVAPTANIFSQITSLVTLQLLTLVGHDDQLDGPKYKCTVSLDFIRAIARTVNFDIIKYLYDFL
inactive: erlotinib 0.014 | [1] 0.021 | [2] -0.017 | [3] 0.003 | [4] 0.045 | [5] 0.029 | [6] -0.016 | [7] -0.085 | [8] -0.061 | IRAK-1-4 Inhibitor I -0.068

NEBL isoform 2 (UniProt O76041)
inactive: erlotinib 0 | [1] 0.081 | [2] 0.045 | [3] 0.012 | [4] 0.016 | [5] 0.015 | [6] 0.003 | [7] -0.007 | [8] -0.006 | IRAK-1-4 Inhibitor I -0.005

NAA35 (UniProt Q5VZE5)
inactive: erlotinib 0.017 | [1] 0.054 | [2] -0.023 | [3] 0.115 | [4] 0.021 | [5] 0.01 | [6] -0.002 | [7] -0.026 | [8] -0.025 | IRAK-1-4 Inhibitor I 0.013

NBN (UniProt O60934)
inactive: erlotinib -0.026 | [1] 0.068 | [2] 0.051 | [3] -0.004 | [4] -0.024 | [5] 0.013 | [6] -0.044 | [7] -0.005 | [8] 0.013 | IRAK-1-4 Inhibitor I 0.007

NOSIP (UniProt Q9Y314)
Sequence of UniProt Q9Y314 (Q9Y314 whole entry, looked up): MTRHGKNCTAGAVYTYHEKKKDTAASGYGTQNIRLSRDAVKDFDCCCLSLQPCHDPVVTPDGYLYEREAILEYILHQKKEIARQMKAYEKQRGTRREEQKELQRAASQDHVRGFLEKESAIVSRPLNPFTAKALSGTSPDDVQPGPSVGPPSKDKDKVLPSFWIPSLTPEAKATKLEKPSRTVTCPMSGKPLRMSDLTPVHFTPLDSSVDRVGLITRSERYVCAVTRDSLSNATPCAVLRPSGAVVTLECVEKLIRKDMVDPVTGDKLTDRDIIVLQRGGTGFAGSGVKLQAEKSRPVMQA
inactive: erlotinib 0.012 | [1] -0.001 | [2] 0.023 | [3] 0.022 | [4] 0.011 | [5] 0.025 | [6] -0.019 | [7] 0.003 | [8] 0.022 | IRAK-1-4 Inhibitor I 0.01

NPTN (UniProt Q9Y639)
inactive: erlotinib -0.047 | [1] -0.02 | [2] -0.056 | [4] 0.008 | [5] 0.048 | [6] 0.17 | [7] -0.003 | [8] 0.007 | IRAK-1-4 Inhibitor I 0.064
active: [3] -0.421

MRPL58 (UniProt Q14197)
inactive: erlotinib 0.025 | [1] -0.005 | [2] 0.054 | [3] -0.003 | [4] 0.01 | [5] -0.002 | [6] -0.025 | [7] -0.078 | [8] 0.043 | IRAK-1-4 Inhibitor I -0.012

NUB1 (UniProt Q9Y5A7)
inactive: erlotinib 0.049 | [1] 0.055 | [2] -0.003 | [3] -0.015 | [4] 0.002 | [5] 0.054 | [6] 0.023 | [7] -0.022 | [8] -0.023 | IRAK-1-4 Inhibitor I -0.02

PARD3 (UniProt Q8TEW0)
inactive: erlotinib 0.1 | [1] -0.288 | [2] 0.051 | [3] -0.146 | [4] -0.029 | [5] 0.021 | [6] 0.007 | [7] 0.067 | [8] 0.017 | IRAK-1-4 Inhibitor I 0.028

MYD88 isoform 6 (UniProt Q99836)
inactive: erlotinib -0.066 | [1] 0.007 | [2] -0.011 | [3] -0.019 | [4] -0.019 | [5] -0.015 | [6] -0.025 | [7] 0.032 | [8] -0.067 | IRAK-1-4 Inhibitor I 0.004

NNT (UniProt Q13423)
inactive: erlotinib -0.027 | [1] 0.013 | [2] -0.014 | [3] -0.012 | [4] -0.006 | [5] -0.008 | [6] -0.033 | [7] 0 | [8] 0.031 | IRAK-1-4 Inhibitor I -0.026

NLRP2 (UniProt Q9NX02)
inactive: erlotinib 0.004 | [1] -0.015 | [2] -0.002 | [3] -0.005 | [4] -0.013 | [5] -0.002 | [6] -0.021 | [7] 0.01 | [8] -0.031 | IRAK-1-4 Inhibitor I -0.043

PARG (UniProt Q86W56)
inactive: erlotinib 0.009 | [1] -0.013 | [2] -0.062 | [3] 0.008 | [4] -0.011 | [5] 0.004 | [6] -0.013 | [7] 0.003 | [8] -0.011 | IRAK-1-4 Inhibitor I 0.048

NOA1 (UniProt Q8NC60)
Sequence of UniProt Q8NC60 (Q8NC60 whole entry, looked up): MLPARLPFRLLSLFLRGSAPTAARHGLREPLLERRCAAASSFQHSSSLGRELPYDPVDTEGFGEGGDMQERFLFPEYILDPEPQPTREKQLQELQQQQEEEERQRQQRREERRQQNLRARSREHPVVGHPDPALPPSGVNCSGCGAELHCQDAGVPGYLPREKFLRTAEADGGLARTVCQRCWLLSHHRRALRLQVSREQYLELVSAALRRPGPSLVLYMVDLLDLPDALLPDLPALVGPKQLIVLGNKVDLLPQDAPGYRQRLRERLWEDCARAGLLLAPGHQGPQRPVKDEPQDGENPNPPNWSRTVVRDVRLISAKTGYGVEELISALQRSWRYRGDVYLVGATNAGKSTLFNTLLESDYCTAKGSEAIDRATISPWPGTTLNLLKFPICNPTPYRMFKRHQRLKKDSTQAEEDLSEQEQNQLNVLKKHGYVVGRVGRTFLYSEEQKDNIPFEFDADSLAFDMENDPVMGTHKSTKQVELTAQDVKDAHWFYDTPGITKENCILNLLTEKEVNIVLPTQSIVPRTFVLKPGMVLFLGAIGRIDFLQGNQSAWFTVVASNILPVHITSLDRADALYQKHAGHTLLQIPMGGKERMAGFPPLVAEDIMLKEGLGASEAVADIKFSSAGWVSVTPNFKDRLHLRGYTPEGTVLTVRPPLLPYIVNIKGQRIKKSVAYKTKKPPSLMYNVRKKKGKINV
inactive: erlotinib 0.001 | [1] 0.003 | [2] -0.007 | [3] -0.051 | [4] -0.024 | [5] 0.033 | [6] -0.088 | [7] 0.07 | [8] -0.046 | IRAK-1-4 Inhibitor I -0.032

NR2F2 (UniProt P24468)
inactive: erlotinib -0.007 | [2] 0 | [4] -0.192 | [5] 0.076 | IRAK-1-4 Inhibitor I 0.048

NRIP1 (UniProt P48552)
inactive: erlotinib 0.031 | [2] 0 | [4] -0.033 | [5] 0.024 | IRAK-1-4 Inhibitor I 0.114

P2RY1 (UniProt P47900)
inactive: erlotinib -0.014 | [2] -0.07 | [4] 0.148 | [5] 0.023 | [7] -0.024 | [8] 0.094 | IRAK-1-4 Inhibitor I 0.07

NR3C1 isoform 3 (UniProt P04150)
inactive: erlotinib 0.061 | [1] -0.019 | [2] -0.058 | [3] -0.075 | [4] 0.09 | [5] 0.044 | [7] 0.047 | [8] -0.064 | IRAK-1-4 Inhibitor I -0.059

Reference: the supplement of paper PMC10849652
